{
  "source": "the supplement of paper PMC6555819",
  "data": [
    {"system": "THRa:RXRa (NR concentration 90 nM, RXRa partner concentration 90 nM)", "experiment": "PBM binding z-score (relative to random genomic background probes); higher = stronger binding; sequences stand for … in GC…GCGATTGACAGCGTAGAATGAAGG", "method_in_brief": "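Probes were double-stranded and carried 34-nt variable regions with direct-repeat seeds, single-nucleotide variants, half-site ablations and random human genomic background sequences, printed on custom Agilent 4×180K protein-binding microarrays. Arrays were incubated 1 h with ligand-free nuclear receptor dimers in PBS pH 7.4, 2% milk, 0.02% Triton X-100, 1 mM DTT, 0.2 mg/mL BSA and 0.4 mg/ml salmon testes DNA. Antibodies against each partner (one per run) detected binding, and scanned fluorescence was regression-normalized. Binding z-scores use the random background probes as reference.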", "values": [
      {"sequence": "CCGAGTAGATTATGGGGCATTCAGGCAACGGTGA", "PBM binding z-score": 0.271},
      {"sequence": "CGTCAAAGATCAACTAAGGTAACGTAAAGCACGC", "PBM binding z-score": 4.69},
      {"sequence": "ACTATTAGCTGAGACGAGGGCAACCGATAGGTTG", "PBM binding z-score": 0.992},
      {"sequence": "ATCTCTAGGTAAGAATCAGTTCAGTGAAGAACGC", "PBM binding z-score": 0.888},
      {"sequence": "CTAGAAAGGTCGTGCTCAGGTGAGTATACCAAAC", "PBM binding z-score": 4.02},
      {"sequence": "TATTGTAGATCAACAGGAGGTTAAGAAAGATCGA", "PBM binding z-score": 1.23},
      {"sequence": "CCTGCTAGGTCAATGTTCAGCTAAAGCAGCTCGC", "PBM binding z-score": 2.34},
      {"sequence": "TCATATAGGTACATGCTAGGTGAAAGTCCGATCT", "PBM binding z-score": 2.02},
      {"sequence": "TTTCGGAGGACACGAAAGGTCAGAGCTCGACATC", "PBM binding z-score": 3.85},
      {"sequence": "CAGCCTAGGTCAGGGCCAGTCTAGGAGGAACGTT", "PBM binding z-score": 1.98},
      {"sequence": "TTACCAAGATGAAGGTCGTTGATCCCTCTGTAGA", "PBM binding z-score": 0.726},
      {"sequence": "TTACCAAGGTGAGCAGAGGTCGTTGATCCAACTC", "PBM binding z-score": 3.54},
      {"sequence": "TCATATAGGTAAACAGGTTAAAGTCCGTAAGTTA", "PBM binding z-score": 1.26},
      {"sequence": "TCGAGTAGGTTAGTCTGGGCATTCAGCCAACATA", "PBM binding z-score": 0.0539},
      {"sequence": "GCTCGGAGGACAAGGTCAGAGCATTGTCCGTAGA", "PBM binding z-score": 2.87},
      {"sequence": "GATACAGGGTCAGCTAGAGGACAGAGTATGGAAA", "PBM binding z-score": 3.79},
      {"sequence": "ACTAGCAGGCCAAGTTTCGGTCACTCAAACAAAG", "PBM binding z-score": 0.604},
      {"sequence": "AGTACAGGGTCATCGTAGGCCAGAGTACGCACAG", "PBM binding z-score": 4.59},
      {"sequence": "ATCTCTCGGTAACCAAGTTCAGTGAATGCCGAAC", "PBM binding z-score": 0.98},
      {"sequence": "GATACAGGGTCAGCTAGAGGCCAGAGTGTGGAAA", "PBM binding z-score": 3.15},
      {"sequence": "TAGCCTAGGTCAGATCGGGCCAGTAGACGCTATA", "PBM binding z-score": 3.76},
      {"sequence": "CGTCCAAGGTTATAGGAGGTCAGTGAAGACAGAT", "PBM binding z-score": 4.89},
      {"sequence": "TTACCAAGATGAGCTGAGGTCGTTGATCCAACTC", "PBM binding z-score": 2.68},
      {"sequence": "CTCAAAAGGTCGTGCTCAGGTGAGTATACCAAAC", "PBM binding z-score": 4.13},
      {"sequence": "TCGAGTAGGTTATCAATGGGGCATTCAGCTTTCT", "PBM binding z-score": 0.0952},
      {"sequence": "CGAACTAGGTGAGAACAGGACAGTGAAGGATGAT", "PBM binding z-score": 1.21},
      {"sequence": "GATAGAGGGTCAGCTAGAGGCCAGAGTATGGAAA", "PBM binding z-score": 2.39},
      {"sequence": "CGAACTAGGTCTGAACAGGACAGTGAAGGATGAT", "PBM binding z-score": 0.536},
      {"sequence": "TCTTGGAGATCAAGCAGGTTAAGAAAGCCTGAGT", "PBM binding z-score": 0.589},
      {"sequence": "CTCGAAAAGTCGTGCTCAGGTGAGTATACCAAAC", "PBM binding z-score": 1.75},
      {"sequence": "GCTAGTTGGTCAGTAAAAGGTCAGACACCGGTCG", "PBM binding z-score": 2.64},
      {"sequence": "CCTATTAGTTGACCATAGGGGCAACCGAAGCTCG", "PBM binding z-score": 0.842},
      {"sequence": "TCATATAGCTAAACAGGTGAAAGTCCGTAAGTTA", "PBM binding z-score": 0.318},
      {"sequence": "ATTTACGGGTCAACGAGGTTATAGCACGCGTATA", "PBM binding z-score": 4.19},
      {"sequence": "ACTATTAGTTGAGACGAAGGCAACCGATAGGTTG", "PBM binding z-score": -0.702},
      {"sequence": "ATCGAAAGGTCGTGAGGTGAGTGTACAGAAAGGC", "PBM binding z-score": 3.48},
      {"sequence": "TCGAGTAGGTTAGGGGCCTTCAGAATGGCGTCGA", "PBM binding z-score": -0.36},
      {"sequence": "CAAACTAGGTCACGAAAGATCAAAGTCGAATGAC", "PBM binding z-score": 3.49},
      {"sequence": "AGCACGAGGGCAATGAGTTGATAGCACGGGTGGC", "PBM binding z-score": 0.817},
      {"sequence": "TATACAGGGTCAAAGGCCAGCGTACGAATGTCGA", "PBM binding z-score": 3.54}
    ]}
  ]
}
